Experiment in all cases: qHTS profiling for inhibitors of Plasmodium falciparum proliferation (AID 504749); further: nearly all actives have a fitted effect of over 60% in size
Holding throughout (details): P. falciparum in erythrocytes, SYBR Green DNA, 72 h; series mostly up to 28.7 µM

In one assay the test system is PC15. In a few lines: (§1)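 Readout was DNA-dye fluorescence from lysed cultures, ex 485/em 535 nm. Parasitized red cells had grown 72 h with compound; data scaled between 0.29 uM artemisinin and DMSO wells and corrected using vehicle-only plates.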
The test system of a further assay is PC26. In outline:
as §1

In a further assay the test system is PC49. In a few lines: as §1
The subject of a further assay is TAB109. In a few lines: as §1
For a further assay, the system named is SC27B. In outline:
as §1

Another assay concerns W2. In outline: as §1
The next assay deals with TAB113. In outline: as §1
A further assay deals with TAB165. In a few lines: as §1

Inconclusive results are not listed. The source made the active and inactive calls. The call rests on the fitted dose curve; in most records, active means well fitted inhibition curve with a large enough effect; inconclusive means small, poorly fitted or top-dose-only effect; inactive means flat fitted curve, though single readings scatter.
Potency means the concentration at half of the fitted maximal effect.

With `CC(C)CCCCCCc1ccc(O)cc1`, the Potency result in the assay on PC15, in the assay on PC26, in the assay on PC49 and with TAB109 was “inactive” throughout.
On to `O=C(CCCN1CCN2CCCC2C1)c1ccc(F)cc1` (stereo not drawn), for which the Potency entry in the assay with PC15, in the assay with PC26, with PC49 and with SC27B was “inactive” throughout. Moreover, in the assay on W2, the Potency was 6.01 µM (active).
Consider `COc1ccc(/C=N/NC(=O)c2ccncc2)c(C(=O)O)c1OC`, for which the Potency entry in the assay on PC15, in the assay on PC26, in the assay on PC49, in the assay with SC27B, with TAB113 and in the assay with TAB165 was “inactive” in each case. Also, in the assay with W2, the Potency entry was “inactive”.
Turning to `CCOC(=S)SSC(=S)OCC`, the Potency result in the assay with PC15, with PC26, in the assay on PC49, in the assay with SC27B, in the assay with TAB109 and in the assay with TAB113 was “inactive” in each case. The Potency entry in the assay on TAB165 and in the assay with W2 was “inactive” throughout.
Take `C#C[C@]1(O)CC[C@@H]2[C@H]3CCC4=CC(=O)CC[C@H]4[C@H]3C(=C)C[C@@]21CC`: the Potency result with PC15, in the assay with PC49, in the assay with SC27B, with TAB109, in the assay with TAB113 and with TAB165 was “inactive” in each case.
As to `O=C(O)CCC/C=C\C[C@@H]1[C@@H](/C=C/[C@@H](O)COc2cccc(C(F)(F)F)c2)[C@H](O)C[C@@H]1O`, the Potency entry in the assay with PC15, with PC49, in the assay on SC27B, in the assay on TAB109, in the assay on TAB113 and with TAB165 was “inactive” throughout.
Take `c1ccc2c(c1)Sc1ccccc1N2CCN1CCCC1`: the Potency is 11.2 µM (active) in the assay on PC15; 12 µM (active) in the assay on PC26; 8.91 µM (active) in the assay with SC27B; 8.91 µM (active) with TAB109; 5.01 µM (active) in the assay with TAB113; 7.08 µM (active) in the assay on TAB165. Further, in the assay on W2, the Potency is 1.69 µM (active).
As for `CCSc1ccc2c(c1)N(CCCN1CCN(C)CC1)c1ccccc1S2`, the Potency entry with PC15, with PC26, with PC49, in the assay with TAB109 and with TAB165 was “inactive” in each case.
With `Cc1cc2nc3c(=O)[nH]c(=O)nc-3n(C[C@H](O)[C@H](O)[C@H](O)COP(=O)(O)OP(=O)(O)OC[C@H]3O[C@@H](n4cnc5c(N)ncnc54)[C@H](O)[C@@H]3O)c2cc1C`, the Potency entry in the assay with PC15, in the assay with PC49, in the assay on SC27B, with TAB109, in the assay on TAB113 and with TAB165 was “inactive” throughout. In addition, in the assay on W2, the Potency result was “inactive”.
For the molecule `C[C@H](N)C(=O)N[C@@H](C)P(=O)(O)O`, the Potency entry with PC15, with PC26, in the assay on PC49, with SC27B, with TAB113 and with TAB165 was “inactive” each time. Also, the Potency result in the assay with W2 was “inactive”.
In the case of `OCC1(CO)COC(C(Cl)(Cl)Cl)OC1`, the Potency entry in the assay with PC15, with PC26, in the assay on PC49, in the assay with SC27B, with TAB113 and in the assay on TAB165 was “inactive” each time. Besides, the Potency result with W2 is “inactive”.
As to `O=P(O)(O)CP(=O)(O)O`, the Potency result with PC15, with PC26, with PC49, in the assay with SC27B, in the assay on TAB109 and with TAB113 was “inactive” throughout. For the same molecule, the Potency result in the assay with TAB165 and with W2 was “inactive” each time.
Regarding `CC(=O)Oc1cccc(C(=O)O)c1OC(C)=O`, the Potency entry with PC15, in the assay with PC26, in the assay with PC49, in the assay on SC27B, in the assay on TAB113 and in the assay on TAB165 was “inactive” each time. For the same molecule, the Potency result with W2 is “inactive”.
For the molecule `O=C1NCCN1c1ncc([N+](=O)[O-])s1`, the Potency entry with PC15, in the assay on PC26, with SC27B, in the assay on TAB113, in the assay with TAB165 and with W2 was “inactive” in each case.
Turning to `CCCOC(=O)c1ccccc1O`, the Potency entry in the assay on PC15, in the assay on PC26, in the assay on PC49, in the assay on SC27B, with TAB113 and in the assay with TAB165 was “inactive” throughout.
In the case of `Cn1c(=O)c2c(ncn2CCOC(=O)C(C)(C)Oc2ccc(Cl)cc2)n(C)c1=O`, the Potency result with PC15, in the assay on PC26, in the assay on PC49, in the assay with SC27B, in the assay on TAB113 and in the assay with W2 was “inactive” in each case.
Turning to `O.O.O.O.O.O.O.O=S(=O)([O-])[O-].[Co+2]`, the Potency entry with PC15 was “inactive”. Moreover, the Potency was 7.94 µM (active) in the assay on PC49; 7.94 µM (active) with SC27B; 7.94 µM (active) in the assay on TAB109; 6.31 µM (active) with TAB113; 10 µM (active) in the assay with TAB165; 5.36 µM (active) with W2.
As for `NC(=O)CC[C@@H]1NC(=O)[C@H](Cc2ccccc2)NC(=O)[C@H](Cc2ccc(O)cc2)NC(=O)[C@@H](N)CSSC[C@@H](C(=O)N2CCC[C@H]2C(=O)N[C@@H](CCCN=C(N)N)C(=O)NCC(N)=O)NC(=O)[C@H](CC(N)=O)NC1=O`, the Potency result in the assay with PC15, with PC49 and in the assay with SC27B was “inactive” each time. In addition, in the assay on W2, the Potency is 8.49 µM (active).

For the origin of these results see PubChem BioAssay (NCATS).
